Screening results as filed in PubChem.
HEK293 tox – cytotoxicity counter-screen for GLP-1 receptor inverse agonists; HEK293 cAMP-luciferase reporter cells, luminescence, 24 h; Potency, µM (top dose mostly 38.3 µM), actives largely listed as inhibitors; 410,000 compounds, 0.13% hits;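 note: loss of luciferase light is scored as toxicity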
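Step one: seed cells (200 cells/uL, DMEM with 10% Nu serum, 1% pen-strep). Step two: 12-hour incubation at 37 deg C. Step three: pin 23 nL compound, incubate 24 hr. Step four: add luciferase reagent, read luminescence 12 min later.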
GLP-1R agonist – GLP-1 receptor (human) agonism; P43220; HEK293 GLP-1R CRE-luciferase, luminescence, 4-6 h; cells express a hypersensitive GLP-1R form; Potency, µM (titrated, usually from 45.6 µM), actives largely listed as activators; 380,000 compounds, 0.007% hits
GLP1R inv ag – acts as inverse agonist at human GLP-1 receptor; 410,000 compounds, 1.6% hits; Potency, µM (titrated, usually from 38.3 µM), usual class: inhibitors; AID 624417; HEK293 GLP-1R CRE-luciferase, luminescence, 24 h; GLP-1R form is constitutively active; note: nearly all actives have a fitted effect of over 55% in size
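Stable HEK293 clone (constitutively active GLP-1R + cAMP-response luciferase); 200 cells/uL plated, 12 h pre-culture, compound 24 hr, 37 deg C/5% CO2; detection reagent 12 min RT; luminescence.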
PTHR1 agonist – activates the human parathyroid hormone receptor PTHR1. Q03431. HEK293 GP2 PTHR1 cells, GloSensor cAMP luminescence, 1 h. Potency, µM (titrated, usually from 115 µM), hits mostly activators. 410,000 compounds, 0.075% hits. AID 743266; note: nearly all actives have a fitted effect of over 55% in size
Target sequence (Q03431 whole entry, looked up): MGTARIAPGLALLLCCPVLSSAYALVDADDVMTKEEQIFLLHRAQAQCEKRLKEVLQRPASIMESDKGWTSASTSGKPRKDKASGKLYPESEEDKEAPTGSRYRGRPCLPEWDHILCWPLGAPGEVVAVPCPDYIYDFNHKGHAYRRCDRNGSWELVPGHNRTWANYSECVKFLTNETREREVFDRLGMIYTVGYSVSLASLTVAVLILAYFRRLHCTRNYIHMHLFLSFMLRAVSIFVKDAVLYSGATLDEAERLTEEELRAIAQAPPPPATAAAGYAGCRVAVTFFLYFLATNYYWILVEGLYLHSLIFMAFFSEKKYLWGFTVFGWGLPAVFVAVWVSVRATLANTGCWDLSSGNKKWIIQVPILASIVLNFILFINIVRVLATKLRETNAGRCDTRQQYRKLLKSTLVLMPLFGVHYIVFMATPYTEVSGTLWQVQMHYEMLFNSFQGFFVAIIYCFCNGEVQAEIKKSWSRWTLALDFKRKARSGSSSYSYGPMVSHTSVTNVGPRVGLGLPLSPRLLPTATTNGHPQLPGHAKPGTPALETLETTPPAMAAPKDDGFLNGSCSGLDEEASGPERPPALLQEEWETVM
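HEK-293-derived GP2 cells expressing PTHR1 and a GloSensor cAMP reporter, 3,000/well, plated overnight, given luciferin plus IBMX (each 0.5 mM as added) for 1 h at 37 °C, then compound for 1 h at 37 °C. Luminescence was read after 15 min at room temperature.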
Of the large screens only hits and unclear results are named; the others gave an inactive call. Compounds with a hit are over-represented: about 1.7% of the library has one in this group of screens. Calls come from the whole dose curve; as a rule, active = well fitted curve in the direction sought with a large enough effect; inconclusive = small, poorly fitted or top-dose-only effect, or another doubt; inactive = no such curve, though single readings can be large; an effect the other way counts as inactive or inconclusive.

Cc1cc(C)c(S(=O)(=O)c2ccccc2C)c(SCC(C)C)n1	GLP1R inv ag inconclusive
CN(C)CCNC(=O)Nc1ccc(Cl)c(Cl)c1	GLP1R inv ag 11µM
O=C(Nc1ccc(Br)cc1)C1CCN(c2ncccn2)CC1	none (no result: GLP-1R agonist)
Cc1cc(C)cc(NC(=S)Nc2ccccn2)c1	HEK293 tox inconclusive, GLP1R inv ag inconclusive
CC(=O)c1ccc(Nc2nc3ccccc3nc2-n2nc(C)cc2C)cc1	none (no result: GLP-1R agonist)
CN1C(=O)[C@H]2[C@@H](c3ccc(C(F)(F)F)cc3)N[C@]3(CCCN(Cc4ccc(F)cc4)C3=O)[C@H]2C1=O	none
CC(NCc1ccc(-c2ccccc2)cc1)C(O)c1ccccc1 (stereo unspecified)	HEK293 tox inconclusive, GLP1R inv ag 7.94µM
CN(c1ccccc1)S(=O)(=O)c1cccc(NC(=O)COc2cccc([N+](=O)[O-])c2)c1	GLP1R inv ag 10µM
CC(C)Cc1nn2c(=O)cc(COC(=O)c3cccc(NC(=O)c4cccs4)c3)nc2s1	none (no result: GLP-1R agonist)
Cn1c(Sc2ccc(Br)cc2)c(C=O)c2ccccc21	GLP1R inv ag 4.5µM
CCc1cccc(CC)c1NC1=NS(=O)(=O)c2ccccc21	none (no result: GLP-1R agonist)
Cc1nc(-c2ccc(C)c(S(=O)(=O)N3CCC(C(=O)Nc4ccc(Cl)cc4)CC3)c2)no1	GLP1R inv ag 10µM (no result: GLP-1R agonist)
CCOc1ncccc1C(=O)N1CCN(c2cc(Cl)ccc2C)CC1	GLP-1R agonist inconclusive, GLP1R inv ag 1µM
COc1cc2c(cc1OC)[C@@H](Cc1cc(OC)c(OC)c(OC)c1)[N@+](C)(CCCOC(=O)CC/C=C/CCC(=O)OCCC[N@+]1(C)CCc3cc(OC)c(OC)cc3[C@H]1Cc1cc(OC)c(OC)c(OC)c1)CC2	none (no result: HEK293 tox, GLP1R inv ag, PTHR1 agonist)
Cc1cc(C)c2c(N)c(C(=O)Nc3ncc(C)s3)sc2n1	GLP1R inv ag 1.3µM
CC(C)NC(C(=O)Nc1cc(Cl)cc(Cl)c1)c1ccccc1 (stereo unspecified)	GLP1R inv ag 7.9µM
Cc1ccc(C(=O)c2ccccc2C(=O)OCC(=O)Nc2ccc(SC(F)F)cc2)cc1	GLP1R inv ag 8.9µM
CC(=O)[C@@]1(O)CC[C@H]2[C@@H]3C=C(Cl)C4=CC(=O)CC[C@]4(C)[C@H]3CC[C@@]21C	none (no result: HEK293 tox, GLP1R inv ag, PTHR1 agonist)
COc1ccc(C(=O)O/N=C(\N)Cc2ccc(Cl)cc2)cc1OC	HEK293 tox inconclusive, GLP1R inv ag 7.94µM, PTHR1 agonist inconclusive
Cc1ccc(Cl)cc1N(CC(=O)Nc1cccc(N(C)S(C)(=O)=O)c1)S(C)(=O)=O	none
O=C(Nc1ccc(Cl)c(Cl)c1)Nc1ccon1	HEK293 tox inconclusive, GLP1R inv ag 7.9µM
C=C(C)CCC(C)N1CCC(n2nccc2NC(=O)CCOc2ccccc2)CC1 (stereo unspecified)	GLP1R inv ag 5µM
CCN1C(=O)c2ccccc2Sc2ccc(NC(=O)COc3ccc(Cl)cc3)cc21	GLP1R inv ag inconclusive (no result: GLP-1R agonist)
O=C(O)c1cccc(N2C(=O)CSC2c2ccccc2)c1 (stereo unspecified)	none
Cc1ccc(S(=O)(=O)c2ccc([N+](=O)[O-])o2)cc1	HEK293 tox 5.6µM, GLP1R inv ag inconclusive
Cc1cc(C)cc(NC(=S)N2CCN(c3ncc(C(F)(F)F)cc3Cl)CC2)c1	none
Cc1ccc(Cl)cc1N1CCN(C(=O)c2cnn(C)c2C2CCN(C(=O)OC(C)(C)C)CC2)CC1	GLP1R inv ag 10µM (no result: GLP-1R agonist)
S=C(NCCc1ccc(Cl)cc1)Nc1ccc(Cl)cc1Cl	HEK293 tox inconclusive, GLP1R inv ag 10µM
Fc1ccc(-n2ncc3c(Nc4ccc(Oc5ccc(Cl)cc5)cc4)ncnc32)cc1	none (no result: GLP-1R agonist)
O=C(CC(c1ccccc1)c1ccccc1)NCC1CCCO1 (stereo unspecified)	none
CCCCOC(=O)c1ccc(NC(=O)c2cc(-c3ccccc3)on2)cc1	none (no result: GLP-1R agonist)
O=C(Cn1ncc(Cl)c(Cl)c1=O)N1CCc2ccccc21	HEK293 tox 5.62µM, GLP1R inv ag inconclusive
CC(C)c1nnc(NC(=O)C2CCN(C(=O)Nc3ccc(Cl)cc3)CC2)s1	GLP1R inv ag 4µM
Cc1ccc(CN(C(=O)c2ccc(OCC(C)C)cc2)c2ccccn2)o1	GLP1R inv ag inconclusive (no result: GLP-1R agonist)
CC1(C)Cc2c(c(N3CCOCC3)nc3snc(N)c23)CO1	GLP1R inv ag 3.98µM
O=C(Nc1ccc(OCc2cc(=O)n3c4c(sc3n2)CCCC4)cc1)c1ccc(F)cc1	none
Cc1ccc(-c2cn3nc(C)c(C)nc3n2)cc1	GLP1R inv ag 1.41µM
Cc1cccc(NC(=O)c2c([N+](=O)[O-])c(C(C)(C)C)nn2C)c1	GLP1R inv ag 5.01µM
COc1ccccc1NC(=O)CSc1nnc(C2CCCCC2)n1C	none
CCOc1ccccc1C(=O)Nc1cc(Cl)ccc1O	HEK293 tox inconclusive, GLP1R inv ag 7.1µM
O=[N+]([O-])c1ccccc1NCCNS(=O)(=O)c1ccc(Cl)cc1	none
CC(C)N(Cc1nc(-c2ccccc2)no1)C(=O)c1ccc(Cl)cc1	GLP1R inv ag 11µM
CC(O)CNCc1ccc(-c2ccccc2)cc1 (stereo unspecified)	none
S=C1NCCc2ccc(Cl)cc2C1c1ccccc1 (stereo unspecified)	HEK293 tox inconclusive, GLP1R inv ag 11µM
COc1cccc(NC(=O)CSC2=Nc3ccccc3N=C(c3ccc(F)cc3)C2)c1	GLP1R inv ag inconclusive
Cc1ccc(C)n1-c1nnc(N2CCCC(C(=O)NCc3cccc(Cl)c3)C2)s1 (stereo unspecified)	GLP1R inv ag inconclusive (no result: GLP-1R agonist)
O=C(/C=C/c1ccc(OCCCF)cc1)N1CCN(Cc2ccccc2)CC1	GLP1R inv ag 10µM
Cc1ccccc1N=C(NOCc1ccc(Cl)cc1Cl)c1nonc1N	none
Cc1ccc(C(C)C)cc1S(=O)(=O)NC1CC(C)(C)NC(C)(C)C1	GLP1R inv ag 8.91µM
CCOc1cc(CNCCO)cc(Br)c1OCc1cccs1	GLP1R inv ag inconclusive
CCc1ccc(OCC(=O)Nc2cc(-c3nc4cc(C)ccc4o3)ccc2C)cc1	none
CC(C)=CCc1c(O)cc(O)c2c(=O)c3c(CC=C(C)C)c(O)ccc3oc12	HEK293 tox inconclusive, GLP1R inv ag 10µM
Cc1oc(C(C)(C)C)cc1C(=O)N1CCN(C(c2ccccc2)c2ccccc2)CC1	GLP1R inv ag 7.94µM
CCOc1ccc(-c2c(C)nn3c(C)c(C(=O)NCc4cccc(OC)c4)cnc23)cc1OCC	none (no result: GLP-1R agonist)
COc1ccc(-n2c(=O)c3c4c(sc3n(Cc3ccc(F)cc3)c2=O)CN(C(C)=O)CC4)c(OC)c1	none (no result: GLP-1R agonist)
Cc1ccc(-n2nnc(-c3nccs3)n2)cc1	GLP1R inv ag 2.8µM
Cc1ccc(NC(=O)C(c2ccccc2)C2CCCC2)cc1 (stereo unspecified)	GLP1R inv ag inconclusive
